Measured values taken from PubChem BioAssay (NCI).
About 83,000 compounds went through this panel and 20% of them were active in at least one assay; those are over-represented in the sample as a whole.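 The endpoint reported here, percent growth, reads 100 for growth as untreated, 0 for no net growth and -100 for all cells dead.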 Calls of active or inactive are those of the source. The calls were made as follows: active = growth percent below 10; inactive = the rest.

Test system: MDA-MB-231 breast
Assay: NCI-60 one-dose screen, 48 h (100 = growth as untreated, 0 = no growth, -100 = all killed)
Conditions: 10 µM unless noted

Compound | growth
O=C(CCl)c1ccc([N+](=O)[O-])o1 | 64.6% (inactive)
CCCCCSC1C2C(=O)C(Br)=CC13CCNc1c(O)c4c5c(c13)=[N+]2CCC=5C=N4 (centres undefined) | -7.12% (active)
COc1ccc(C/C(C)=C(\c2ccc(OCCN3CCOCC3)cc2)c2ccc(OC(=O)Cc3ccccc3)cc2)cc1 | -48.4% (active)
Cn1cc(-c2csc(-c3cn(CCCCN4CCCCC4)c4ccc(F)cc34)n2)c2cccnc21 | 71.4% (inactive)
COc1ccc2c(c1)c(-c1nc(-c3cn(C)c4ncccc34)cs1)cn2CCCCN1CCCCC1 | -74.8% (active)
C[n+]1c(/C=C/c2ccc(N(CCCl)CCCl)cc2)sc2ccccc21 | 80.8% (inactive)
C=CC[Se]C(=O)c1ccccc1OC(C)=O | -25.5% (active)
CC(=O)OC1CCC2C3CCC4=C/C(=N/OC(=O)c5ccc(N(CCCl)CCCl)cc5)CCC4(C)C3CC(C)C12 (centres undefined) | 78.5% (inactive)
CCCCCCCC[n+]1ccc2ccccc2c1 | 67% (inactive)
Cn1cccc1C1CC(=O)N(CCC[Se]C#N)C1=O (centres undefined) | -45.3% (active)
C[Se]C(=O)c1ccccc1OC(C)=O | 68.3% (inactive)
O=C1Nc2ccccc2C2c3cccn3-c3ccccc3CN12 (centres undefined) | 39.2% (inactive)
CCOC(=O)[C@@H](C)C[C@H](Cc1ccccc1)NC(=O)c1csc([C@@H](C[C@H](C(C)C)N(C)C(=O)[C@H](CCC(C)C)NC(=O)[C@H]2CCCCN2C)OC(C)=O)n1 | 1.66% (active)
COC(=O)[C@H](C[C@H](Cc1ccccc1)NC(=O)c1csc([C@@H](C[C@H](C(C)C)N(C)C(=O)[C@@H](NC(=O)[C@H]2CCCCN2C)C(C)C)OC(C)=O)n1)NC(=O)OCc1ccccc1 | 5.23% [8.5 µM] (active)
CC1(C)N=C(N)N=C(N)N1c1ccc(OCCCNC(=O)Nc2ccc(S(=O)(=O)F)cc2)c(Cl)c1 | 65.1% (inactive)
O=C(CN1CCN(C(=O)c2ccco2)CC1)Nc1ccc(Cl)cc1C(=O)c1ccccc1Cl | 49.2% (inactive)
Cc1cc(N(CCCl)CCCl)ccc1C=Nc1ccccc1-c1ccccc1 | 94.4% (inactive)

Compound | growth
Cn1cc(-c2csc(-c3cn(CCN4CCOCC4)c4ccccc34)n2)c2cccnc21 | 69.8% (inactive)
CCOC(=O)[C@@H](C)C[C@H](Cc1ccccc1)NC(=O)c1csc([C@@H](C[C@H](C(C)C)N(C)C(=O)[C@H](CC)NC(=O)[C@H]2CCCCN2C)OC(C)=O)n1 | 5.4% (active)
ClC1=C(Cl)C(Cl)(C2(Cl)C(Cl)=C(Cl)C(Cl)=C2Cl)C(Cl)=C1Cl | -29.3% (active)
O=C([O][Hg][CH2]C1OCCOC1[CH2][Hg][O]C(=O)c1ccccc1)c1ccccc1 (centres undefined) | 93.2% (inactive)
COc1ccc([As]=[As]c2ccc(OC)c(NCS(=O)(=O)O)c2)cc1NCS(=O)(=O)O (centres undefined) | 4.41% (active)
[Cl][Hg][n]1c(-c2ccco2)nc2ccccc21 | 100% (inactive)
CCC[CH2][Sn]([CH2]CCC)([CH2]CCC)[O]c1ccc(Cl)cc1Cl | -78.2% (active)
NC(CCl)CCl | 102% (inactive)
CN1CCC(c2c[nH]c3ccccc23)C1 (centres undefined) | 103% (inactive)
CCCCCCCCCCCCCCCCCC1OC[C@@H](COC(=O)O[C@@H](C(=O)O[C@H]2C[C@@]3(O)[C@@H](OC(=O)c4ccccc4)[C@@H]4[C@]5(OC(C)=O)CO[C@@H]5C[C@H](O)[C@@]4(C)C(=O)[C@H](OC(C)=O)C(=C2C)C3(C)C)[C@@H](NC(=O)c2ccccc2)c2ccccc2)O1 (some centres undefined) | 60.5% (inactive)
CC1=C([Te]c2ccc(O)cc2)C(=O)c2ccccc2C1=O | 3.12% (active)
O=C1NC(=O)C(=Cc2cn(CCCCCCn3c4ccccc4c(=O)c4ccccc43)c3ccccc23)C(=O)N1 | 69.1% (inactive)
CC(C)OC(=O)[C@H](C)NP(=O)(Oc1ccccc1)C1CCCN(O)C1=O (some centres undefined) | 92.3% (inactive)
CCCCCCC(=O)NC1=C(N2CC2)C(=O)C(NC(=O)CCCCCC)=C(N2CC2)C1=O | 24.8% (inactive)
COc1ccc(/C=C\c2cc(OC)c(OC)c(OC)c2)cc1NS(=O)(=O)c1ccc(Cl)cc1 | 66% (inactive)
CC[C@H](C)[C@H](NC(=O)[C@H]1CCCCN1C)C(=O)N(C)[C@H](CC(=O)c1nc(C(=O)N[C@@H](Cc2ccccc2)C[C@H](C)C(=O)O)cs1)C(C)C | 88% (inactive)
C[C@]12C[C@@H](CO)[C@H](O)C[C@@H]1CC[C@@H]1[C@@H]2CC[C@]2(C)[C@@H](O)CC[C@@H]12 | 111% (inactive)
